Among all 5,400 compounds or so, about 190 (3.5%) showed an effect of 50% or more. What follows is part of a selection rich in strong results, with near analogues and random picks from the rest. Residues, ends and D or L forms follow the SMILES beside them. *: point of attachment. NHCH2CH2OH = OCCN*; For = O=C*
Test system: Vero-E6
Assay: primary screen, phospholipidosis by LipidTOX staining; higher = more effect of the substance
Details: 10 µM
In short: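 Drug-induced phospholipidosis detected with HCS LipidTOX Red reagent in Vero-E6 cells. Compounds tested at 10 μM, with amiodarone (10 μM) as positive control and DMSO (0.1 v/v %) as vehicle.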

Point of comparison: `COc1cccc(C(=O)CCN[C@@H](C)[C@H](O)c2ccccc2)c1`, result_ITMP 1.52%. Against it:
- CC(C)c1nc(N(C)S(C)(=O)=O)nc(-c2ccc(F)cc2)c1/C=C/[C@@H](O)C[C@@H](O)CC(=O)[O-] — lower, -8.19%
- Cc1nc(Nc2cnn(C3CCNCC3)c2)nc2c1N(C)C(=O)c1cc3ccccc3cc1N2C — higher, 103%
- CCOc1cc(N2CCC(O)CC2)ccc1Nc1ncc2c(n1)N(C)c1ccccc1C(=O)N2C — higher, 4.79%
- O=C(O)[C@@H]1C[C@@H](C2CCCCC2)CN1C(=O)CP(=O)(O)CCCCc1ccccc1 — lower, -0.11%
- O=c1nc[nH]c2c1cnn2[C@@H]1O[C@H](CO)[C@@H](O)[C@H]1O — higher, 2.43%
- CCC[C@@H]1C[C@@H](C(=O)N[C@H]([C@H]2O[C@H](SC)[C@H](O)[C@@H](O)[C@H]2O)[C@H](C)O)N(C)C1 — lower, -3.49%
- NC1(c2ccc(-c3nc4ccn5c(=O)[nH]nc5c4cc3-c3ccccc3)cc2)CCC1 — higher, 87.1%
- O=C(O)CCc1ccc(NCc2cccc(Oc3ccccc3)c2)cc1 — lower, -4.86%
- COc1cccc(CCc2ccccc2OCC(CN(C)C)OC(=O)CCC(=O)O)c1 (stereo not drawn) — higher, 64.3%
- O=C(O)CCCCN(CCc1ccccc1OCc1ccc(CCc2ccccc2)cc1)Cc1ccc(C(=O)O)cc1 — lower, 0.2%
- CCc1cccc(CC)c1N=C1NCCN1 — lower, -5.43%
- O=C(O[C@H]1CN2CCC1CC2)N(Cc1cc(F)c(F)c(F)c1)c1cccc(F)c1 — higher, 71.4%
- C[C@H](Nc1ncnc2[nH]cnc12)c1cc2ccc(F)cc2nc1-c1ccccn1 [R4A_0002240_001 / SPE_K21077415] — lower, -0.96%
- Nc1cccc(CNC(=O)c2ccc(Oc3ccc(OCc4cccc(F)c4)cc3)nc2)c1 — lower, -1.49%
- OCc1ccc(-c2nn(Cc3ccccc3)c3ccccc23)o1 — lower, -1.24%
- O=C(O)COc1nn(Cc2ccccc2)c2ccccc12 — lower, 0%
- CN(C)CCCOc1nn(Cc2ccccc2)c2ccccc12 — higher, 51.2%
- C[C@@H]1CCC[C@H](C)N1NC(=O)c1ccc(Cl)c(S(N)(=O)=O)c1 — higher, 3.56%
- CC(C)Cc1ccc(C(C)C(=O)O)cc1 (stereo not drawn) [R4A_0001344_001 / SPE_M64062803] — lower, -5.52%
- O=C(Nc1ccc(F)cc1)N1CCc2ccccc2C1c1ccc(C(F)(F)F)cc1 (stereo not drawn) — lower, -0.7%
- O=C(O[C@H]1CN2CCC1CC2)N1CCc2ccccc2[C@@H]1c1ccccc1 — higher, 59.2%
- O=C(C1CCCCC1)N1CC(=O)N2CCc3ccccc3C2C1 (stereo not drawn) — lower, -5.83%
- CC(C)(CO)[C@@H](O)C(=O)NCCC(=O)[O-] — lower, 1.43%
- C[C@@]12C[C@@]3(O)O[C@@H](O1)[C@]1(COC(=O)c4ccccc4)[C@H]3C[C@@]12O[C@@H]1O[C@H](CO)[C@@H](O)[C@H](O)[C@H]1O — lower, -5.49%
- CCc1cccc(CC)c1NC(=O)N1Cc2[nH]nc(NC(=O)c3ccc(N4CCN(C)CC4)cc3)c2C1 — higher, 3.48%
- CN1CCN(c2ccc(-c3cccc(CN4CCOCC4)c3)cc2NC(=O)c2c[nH]c(=O)cc2C(F)(F)F)CC1 — lower, -0.45%
- CN1CCN(c2ccc(C(=O)Nc3n[nH]c4ccc(Cc5cc(F)cc(F)c5)cc34)c(NC3CCOCC3)c2)CC1 — higher, 96.5%
- C[C@H]1O[C@@H](O[C@H]2CC[C@@]3(C)[C@H](CC[C@@H]4[C@@H]3C[C@@H](O)[C@]3(C)[C@@H](C5=CC(=O)OC5)CC[C@]43O)C2)C[C@H](O)[C@@H]1O[C@H]1C[C@H](O)[C@H](O[C@H]2C[C@H](O)[C@H](O[C@@H]3O[C@H](CO)[C@@H](O)[C@H](O)[C@H]3O)[C@@H](C)O2)[C@@H](C)O1 — lower, -9.7%
- CO/N=C(\C(=O)N[C@@H]1C(=O)N2C(C(=O)[O-])=C(COC(C)=O)CS[C@H]12)c1csc(N)n1 — lower, -7.3%
- COc1cccc([C@@H](C)NCCCc2ccccc2Cl)c1 — higher, 70.1%
- CC(NCCC(c1ccccc1)c1ccccc1)c1ccccc1 (stereo not drawn) — higher, 43.7%
- C[N@+]12CCCC[C@@H]1CCC(=C(c1cccs1)c1cccs1)C2 (racemic) — lower, -3.77%
- CO[C@@H]1[C@@H](OC(N)=O)[C@@H](O)[C@H](Oc2ccc3c([O-])c(NC(=O)c4ccc(O)c(CC=C(C)C)c4)c(=O)oc3c2C)OC1(C)C — lower, -3.28%
- CC(=O)NCCCS(=O)(=O)[O-] — higher, 7.64%
- COc1cc2c(Nc3ccc(Cl)c(Cl)c3F)ncnc2cc1OC[C@@H]1C[C@@H]2CN(C)C[C@@H]2C1 — higher, 55.5%
- COc1cc2ncnc(Nc3ccc(Cl)cc3F)c2cc1OC — lower, -0.91%
- COc1cc2c(Nc3ccc(Br)cc3F)ncnc2cc1OCC1CCN(C)CC1 — higher, 105%
- C=CC(=O)N1CCC(Oc2cc3c(Nc4ccc(Cl)c(Cl)c4F)ncnc3cc2OC)CC1 — higher, 35.1%
- COc1cc2ncnc(Nc3cccc(Cl)c3F)c2cc1OC(=O)N1CCN(C)C[C@H]1C — higher, 10.7%
- COc1ccc(Cl)c(Nc2ncnc3cc(OCC4CCN(C)CC4)c(OC)cc23)c1 — higher, 9.6%
- CC(C)CC(NC(=O)C(C)NC(=O)CNC(=O)C(NC=O)C(C)C)C(=O)NC(C)C(=O)NC(C(=O)NC(C(=O)NC(C(=O)NC(Cc1c[nH]c2ccccc12)C(=O)NC(CC(C)C)C(=O)NC(Cc1c[nH]c2ccccc12)C(=O)NC(CC(C)C)C(=O)NC(Cc1c[nH]c2ccccc12)C(=O)NC(CC(C)C)C(=O)NC(Cc1c[nH]c2ccccc12)C(=O)NCCO)C(C)C)C(C)C)C(C)C (stereo not drawn) (For-VGALAVVVWLWLWLW-NHCH2CH2OH; configuration not given here) — lower, -8.15%
- COC1/C=C\OC2(C)Oc3c(C)c(O)c4c(O)c(cc([O-])c4c3C2=O)NC(=O)/C(C)=C\C=C/C(C)C(O)C(C)C(O)C(C)C(OC(C)=O)C1C (stereo not drawn) — lower, -0.32%
- C[C@@H](O)[C@H]1C(=O)N2C(C(=O)[O-])=C([C@H]3CCCO3)S[C@H]12 — lower, -1.64%
- [Cl][Ru]([Cl])([Cl])[Cl].c1ccc2[nH]ncc2c1.c1ccc2[nH]ncc2c1 — lower, -2.33%
